High-throughput results (PubChem)
DT40 TDP1 no CPT – qHTS for Inhibitors of human tyrosyl-DNA phosphodiesterase 1 (TDP1): qHTS in cells in absence of CPT; DT40 Tdp1-/- hTDP1 cells, no CPT, ATP luminescence, 48 h; Potency, µM (highest dose often 46.2 µM), without a hit: at the highest dose activity change, negative = growth inhibition, usual class: inhibitors; 15% of 420,000 active; further: on the % scale 0 is the no-effect control and ±100 the full control effect; nearly all actives have a fitted effect of over 55% in size
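A cellular qHTS used chicken DT40 cells lacking endogenous Tdp1 but carrying stably transfected human TDP1. Compounds were applied without camptothecin, and cell growth kinetics were judged by ATP-dependent luminescence after ≥48 hr.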
TDP1 cell CPT – DT40-hTDP1 cell growth loss with CPT | chicken DT40 Tdp1-/-;hTDP1 cells + 20 nM CPT, ATP luminescence, 48 h | Potency, µM (highest dose often 46.2 µM), for inactives: at the highest dose activity change, negative = growth inhibition, usual class: inhibitors | 12% of 420,000 active | AID 686979; further: on the % scale 0 is the no-effect control and ±100 the full control effect; nearly all actives have a fitted effect of over 55% in size
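Chicken DT40 Tdp1-/- cells complemented with human TDP1, 400 cells/well, exposed to compounds plus 20 nM camptothecin for at least 48 h at 37 C; viability read as ATP content by CellTiter-Glo luminescence.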
HepG2 viability – HepG2 cytotoxicity, counter-screen for TGF-b inhibitors; Potency, µM (titrated, usually from 46.1 µM), for inactives: top-dose activity change, negative = cytotoxicity, most hits filed as cytotoxic; AID 588856; HepG2 CAGA-GFP viability, ATP luminescence, 18 h; 0.76% of 410,000 active
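HepG2 CAGA-GFP cells (1000/well, DMEM with 1% FBS) received compound, then TGF-beta at 500 pg/mL final, and were incubated 18 hours at 37 degrees C. Viability was read by CellTiter-Glo luminescence. Media-only wells were set as complete cell-killing and DMSO as no toxicity.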
TGFb inhibitor – blocks TGF-b signaling | HepG2 CAGA-GFP TGF-b/SMAD3 reporter, GFP fluorescence, 18 h; TGF-beta stimulated, 500 pg/mL final | Potency, µM (highest dose often 46.1 µM), for the others: at the top dose activity, negative = inhibition, usual class: inhibitors | 1.2% of 410,000 active | AID 588855; further: on the % scale 0 is the no-effect control and ±100 the full control effect; nearly all actives have a fitted effect of over 65% in size
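Smad-responsive CAGA-GFP expression was quantified in HEPG2 cells exposed to compounds and 500 pg/mL final TGF-beta for 18 h at 37 degrees C; unstimulated wells defined full inhibition.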
ATXN viability – reduces viability in counter-screen for ATXN expression inhibitors; S2 cells (HEK-293 line with an ATXN2-luciferase reporter) viability, CellTiter-Fluor protease fluorescence, 24 h; Potency, µM (series often up to 56.7 µM), actives largely listed as cytotoxic; 0.49% of 400,000 active; AID 651635; further: nearly all actives have a fitted effect of over 40% in size
ATXN2 expr inh – ATXN2 expression inhibition; HEK-293 ATXN2-luciferase reporter, luminescence, 24 h; Potency, µM (titrated, usually from 57 µM), inactives show top-dose activity change, negative = inhibition, usual class: inhibitors; 0.72% of 360,000 active; AID 1745845; further: on the % scale 0 is the no-effect control and ±100 the full control effect; nearly all actives have a fitted effect of over 55% in size
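ATXN2-luciferase reporter cells (luciferase flanked by upstream and downstream ATXN2 gene portions) were treated 24 h at 37 °C with compounds at up to 57 uM. SteadyGlo luminescence gave expression; GF-AFC fluorescence gave viability.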
* hit, by the source's call. Hits are enriched below; roughly 17% of the tested compounds scored in any of these assays. The call rests on the fitted dose curve; in most records, active means well fitted curve in the direction sought with a large enough effect; inconclusive means small, poorly fitted or top-dose-only effect, or another doubt; inactive means no such curve, though single readings can be large; an effect the other way counts as inactive or inconclusive. Potency means the concentration at half of the fitted maximal effect.

`COc1ccc(-n2c(CN3CCC(C)CC3)nc3ccc([N+](=O)[O-])cc3c2=O)c(OC)c1` gave DT40 TDP1 no CPT inconclusive, TDP1 cell CPT 18µM*, HepG2 viability -22%, TGFb inhibitor inconclusive and ATXN viability inactive.
`Cc1ccc(-c2nc3ccccc3c(=O)n2O)cc1` gave DT40 TDP1 no CPT -8%, TDP1 cell CPT 20%, HepG2 viability -2%, TGFb inhibitor 0%, ATXN viability inactive and ATXN2 expr inh 6%.
For Cc1c(C(=O)N(Cc2ccccc2)C(C)C)oc2ccc(S(=O)(=O)N3CCOCC3)cc12 the results were DT40 TDP1 no CPT -21%, TDP1 cell CPT inconclusive, HepG2 viability -18%, TGFb inhibitor -9%, ATXN viability inactive and ATXN2 expr inh -38%.
For CCc1ccc(NC(=O)Cc2c(C(=O)O)c(C)cn2C)cc1 the results were DT40 TDP1 no CPT -1%, TDP1 cell CPT -2%, HepG2 viability -26%, TGFb inhibitor 32%, ATXN viability inactive and ATXN2 expr inh 5%.
`Cc1ccc2c(c1)C(=C(C#N)C#N)CCN2` gave DT40 TDP1 no CPT inconclusive, TDP1 cell CPT -27%, HepG2 viability 9%, TGFb inhibitor -1%, ATXN viability inconclusive and ATXN2 expr inh -11%.
CCOC(=O)c1ccc2ncc(C(=O)OCC)c(Nc3ccc(N4CCOCC4)cc3)c2c1 was read as DT40 TDP1 no CPT 6.5µM*, TDP1 cell CPT 10µM*, HepG2 viability -32%, TGFb inhibitor inconclusive, ATXN viability inconclusive and ATXN2 expr inh 22µM*.
For Cc1cccc(Cn2c(=O)c3c(nc4n3CCN4Cc3ccco3)n(C)c2=O)c1 the results were DT40 TDP1 no CPT 21µM*, TDP1 cell CPT 21µM*, HepG2 viability 1%, TGFb inhibitor 1%, ATXN viability inactive and ATXN2 expr inh inconclusive.
`CC(SCc1ccccc1)C(=O)Nc1ccc(F)cc1` (centres undefined) gave DT40 TDP1 no CPT -18%, TDP1 cell CPT -19%, HepG2 viability -5%, TGFb inhibitor -7%, ATXN viability inactive and ATXN2 expr inh 0%.
CC/C(=N\N=C(/CC)c1ccccc1N)c1ccccc1N was read as DT40 TDP1 no CPT 23µM*, TDP1 cell CPT 29µM*, HepG2 viability 10%, TGFb inhibitor 19%, ATXN viability inactive and ATXN2 expr inh 18%.
`COc1cccc(CCNC(=O)C2CCCN(c3ncnc4c3nc3n4CCCCC3)C2)c1OC` (centres undefined) gave DT40 TDP1 no CPT inconclusive, TDP1 cell CPT -3%, HepG2 viability 12%, TGFb inhibitor 8%, ATXN viability inactive and ATXN2 expr inh 1%.
Screening c1cncc(Nc2c3ccccc3nc3ccccc23)c1 returned DT40 TDP1 no CPT 15µM*, TDP1 cell CPT inconclusive, HepG2 viability -15%, TGFb inhibitor -18% and ATXN2 expr inh -22%.
CCOC(=O)N1CCN(C(=O)c2cc(COc3ccc4ncccc4c3)on2)CC1 was read as DT40 TDP1 no CPT 6.5µM*, TDP1 cell CPT 6.5µM*, HepG2 viability -19%, TGFb inhibitor -5%, ATXN viability inactive and ATXN2 expr inh inconclusive.
`COc1cc2nc(N3CCCCC3)nc(NC3CC3)c2cc1OC` gave DT40 TDP1 no CPT 16µM* and TDP1 cell CPT 13µM*.
`COc1cc2sc3cc(NCC[C@@H]4CCCN4C)ccc3c(=O)c2cc1OC` gave DT40 TDP1 no CPT inconclusive, TDP1 cell CPT inconclusive, HepG2 viability -9%, TGFb inhibitor -8%, ATXN viability inactive and ATXN2 expr inh -12%.
